# Test results from the supplement of paper PMC8728848.
# About 410 targets per protein were measured; listed, in parts, are those with the strongest signals and a random draw of the rest.
# Tests used:
# Experiment in all cases: glycan array binding signal (z-score within array); higher = stronger binding
# Conditions in all cases: glycan notation: IUPAC condensed, linker removed
# [1] = biological target: Fuc(a1-2)Gal(b1-3)GlcNAc(b1-2)Man(a1-3)[Fuc(a1-2)Gal(b1-3)GlcNAc(b1-2)Man(a1-6)]Man(b1-4)GlcNAc(b1-4)[Fuc(a1-6)]GlcNAc
# Outline: (§1)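 Columns mapping to the same glycan were averaged after glycan names were converted to IUPAC-condensed notation. The data come from 3228 arrays in the Consortium for Functional Glycomics database, limited to those with an available protein sequence. Binding is reported as a within-array Z-score averaged across arrays of one protein sequence and across linkers.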
# [2] = biological target: Fuc(a1-2)Gal(b1-3)GlcNAc(b1-3)[Gal(b1-4)GlcNAc(b1-6)]Gal(b1-4)Glc
# Outline: as §1
# [3] = biological target: Fuc(a1-2)Gal(b1-3)[Fuc(a1-4)]GlcNAc
# Outline: as §1
# [4] = biological target: Fuc(a1-2)Gal(b1-3)[Fuc(a1-4)]GlcNAc(b1-2)Man(a1-3)[Fuc(a1-2)Gal(b1-3)[Fuc(a1-4)]GlcNAc(b1-2)Man(a1-3)]Man(b1-4)GlcNAc(b1-4)GlcNAc
# Outline: as §1
# [5] = biological target: Fuc(a1-2)Gal(b1-4)GlcNAc(b1-6)GalNAc
# Outline: as §1
# [6] = biological target: Fuc(a1-2)Gal3S(b1-4)GlcNAc
# Outline: as §1
# [7] = biological target: Fuc(a1-2)[Gal(a1-3)]Gal(b1-3)GalNAc(b1-3)Gal(a1-4)Gal(b1-4)Glc
# Outline: as §1
# [8] = biological target: Fuc(a1-2)[Gal(a1-3)]Gal(b1-3)GlcNAc
# Outline: as §1
# [9] = biological target: Fuc(a1-2)[Gal(a1-3)]Gal(b1-3)GlcNAc(b1-6)GalNAc
# Outline: as §1
# [10] = biological target: Fuc(a1-2)[Gal(a1-3)]Gal(b1-4)[Fuc(a1-3)]GlcNAc(b1-3)GalNAc
# Outline: as §1
# [11] = biological target: Fuc(a1-3)[Gal(b1-4)]GlcNAc(b1-2)Man(a1-3)[Fuc(a1-3)[Gal(b1-4)]GlcNAc(b1-2)Man(a1-6)]Man(b1-4)GlcNAc(b1-4)GlcNAc
# Outline: as §1
# [12] = biological target: Fuc(a1-3)[Gal(b1-4)]GlcNAc(b1-3)Gal(b1-4)[Fuc(a1-3)]GlcNAc
# Outline: as §1
# [13] = biological target: Fuc(a1-3)[Gal(b1-4)]GlcNAc(b1-6)GalNAc
# Outline: as §1
# [14] = biological target: Fuc(a1-3)[Gal(b1-4)]GlcNAc6S
# Outline: as §1
# [15] = biological target: Gal(a1-3)Gal(b1-3)GlcNAc(b1-6)GalNAc
# Outline: as §1
# [16] = biological target: Gal(a1-3)Gal(b1-4)GlcNAc(b1-2)Man(a1-3)[Gal(a1-3)Gal(b1-4)GlcNAc(b1-2)Man(a1-6)]Man(b1-4)GlcNAc(b1-4)GlcNAc
# Outline: as §1
# [17] = biological target: Gal(b1-3)GlcNAc(b1-2)Man(a1-3)[Gal(b1-3)GlcNAc(b1-2)Man(a1-6)]Man(b1-4)GlcNAc(b1-4)GlcNAc
# Outline: as §1
# [18] = biological target: Gal(b1-3)GlcNAc(b1-2)Man(a1-3)[Gal(b1-3)GlcNAc(b1-2)Man(a1-6)]Man(b1-4)GlcNAc(b1-4)[Fuc(a1-6)]GlcNAc
# Outline: as §1
# [19] = biological target: Gal(b1-3)GlcNAc(b1-3)Gal(b1-4)GlcNAc
# Outline: as §1
# [20] = biological target: Gal(b1-3)GlcNAc(b1-3)Gal(b1-4)GlcNAc(b1-2)Man(a1-3)[Gal(b1-3)GlcNAc(b1-3)Gal(b1-4)GlcNAc(b1-2)Man(a1-6)]Man(b1-4)GlcNAc(b1-4)GlcNAc
# Outline: as §1
# [21] = biological target: Gal(b1-3)GlcNAc(b1-6)Gal(b1-4)GlcNAc
# Outline: as §1
# [22] = biological target: Gal(b1-3)GlcNAc(b1-6)[Gal(b1-3)]GalNAc
# Outline: as §1
# [23] = biological target: Gal(b1-3)[Fuc(a1-4)]GlcNAc(b1-6)GalNAc
# Outline: as §1
# [24] = biological target: Gal(b1-4)GlcNAc(b1-3)Gal(b1-3)GalNAc
# Outline: as §1
# [25] = biological target: Gal(b1-4)GlcNAc(b1-3)Gal(b1-4)GlcNAc(b1-2)Man(a1-3)[Gal(b1-4)GlcNAc(b1-3)Gal(b1-4)GlcNAc(b1-2)Man(a1-6)]Man(b1-4)GlcNAc(b1-4)GlcNAc
# Outline: as §1
# [26] = biological target: Gal(b1-4)GlcNAc(b1-3)Gal(b1-4)GlcNAc(b1-2)Man(a1-3)[Gal(b1-4)GlcNAc(b1-3)Gal(b1-4)GlcNAc(b1-2)Man(a1-6)]Man(b1-4)GlcNAc(b1-4)[Fuc(a1-6)]GlcNAc
# Outline: as §1
# [27] = biological target: Gal(b1-4)GlcNAc(b1-3)Gal(b1-4)GlcNAc(b1-3)Gal(b1-4)GlcNAc(b1-2)Man(a1-3)[Gal(b1-4)GlcNAc(b1-3)Gal(b1-4)GlcNAc(b1-3)Gal(b1-4)GlcNAc(b1-2)Man(a1-6)]Man(b1-4)GlcNAc(b1-4)[Fuc(a1-6)]GlcNAc
# Outline: as §1
# [28] = biological target: Gal(b1-4)GlcNAc(b1-3)Gal(b1-4)GlcNAc(b1-3)Gal(b1-4)GlcNAc(b1-3)Gal(b1-4)GlcNAc(b1-3)Gal(b1-4)GlcNAc(b1-2)Man(a1-3)[Gal(b1-4)GlcNAc(b1-3)Gal(b1-4)GlcNAc(b1-3)Gal(b1-4)GlcNAc(b1-3)Gal(b1-4)GlcNAc(b1-3)Gal(b1-4)GlcNAc(b1-2)Man(a1-6)]Man(b1-4)GlcNAc(b1-4)GlcNAc
# Outline: as §1
# [29] = biological target: Gal(b1-4)GlcNAc(b1-3)Gal(b1-4)GlcNAc(b1-6)[Gal(b1-3)]GalNAc
# Outline: as §1
# [30] = biological target: Gal6S(b1-4)Glc
# Outline: as §1
# [31] = biological target: Gal6S(b1-4)GlcNAc6S
# Outline: as §1
# [32] = biological target: GalNAc(a1-3)GalNAc
# Outline: as §1
# [33] = biological target: GalNAc(b1-4)GlcNAc(b1-3)GalNAc(b1-4)GlcNAc
# Outline: as §1
# [34] = biological target: GalNAc3S(b1-4)GlcNAc
# Outline: as §1
# [35] = biological target: GlcNAc(a1-4)Gal(b1-4)GlcNAc(b1-3)Gal(b1-4)GlcNAc
# Outline: as §1
# [36] = biological target: GlcNAc(a1-4)Gal(b1-4)GlcNAc(b1-3)Gal(b1-4)[Fuc(a1-3)]GlcNAc(b1-3)Gal(b1-4)[Fuc(a1-3)]GlcNAc
# Outline: as §1
# [37] = biological target: GlcNAc(b1-2)[GlcNAc(b1-4)]Man(a1-3)[GlcNAc(b1-4)][GlcNAc(b1-2)[GlcNAc(b1-6)]Man(a1-6)]Man(b1-4)GlcNAc(b1-4)[Fuc(a1-6)]GlcNAc
# Outline: as §1
# [38] = biological target: GlcNAc(b1-3)Gal(b1-4)GlcNAc(b1-3)Gal(b1-4)GlcNAc(b1-3)Gal(b1-4)GlcNAc(b1-3)Gal(b1-4)GlcNAc(b1-2)Man(a1-3)[GlcNAc(b1-3)Gal(b1-4)GlcNAc(b1-3)Gal(b1-4)GlcNAc(b1-3)Gal(b1-4)GlcNAc(b1-3)Gal(b1-4)GlcNAc(b1-2)Man(a1-6)]Man(b1-4)GlcNAc(b1-4)[Fuc(a1-6)]GlcNAc
# Outline: as §1
# [39] = biological target: GlcNAc(b1-3)Man
# Outline: as §1
# [40] = biological target: Kdn(a2-3)Gal(b1-3)GlcNAc
# Outline: as §1
# [41] = biological target: Kdn(a2-3)Gal(b1-4)[Fuc(a1-3)]GlcNAc
# Outline: as §1
# [42] = biological target: Kdn(a2-6)Gal(b1-4)GlcNAc
# Outline: as §1
# [43] = biological target: Neu5Ac(a2-3)Gal(b1-3)GalNAc(b1-3)Gal(a1-4)Gal(b1-4)Glc
# Outline: as §1
# [44] = biological target: Neu5Ac(a2-3)Gal(b1-3)GalNAc(b1-4)[Neu5Ac(a2-3)]Gal(b1-4)Glc
# Outline: as §1
# [45] = biological target: Neu5Ac(a2-3)Gal(b1-3)[Fuc(a1-4)]GlcNAc(b1-3)Gal(b1-3)[Fuc(a1-4)]GlcNAc
# Outline: as §1
# [46] = biological target: Neu5Ac(a2-3)Gal(b1-3)[Fuc(a1-4)]GlcNAc(b1-3)Gal(b1-4)[Fuc(a1-3)]GlcNAc
# Outline: as §1
# [47] = biological target: Neu5Ac(a2-3)Gal(b1-4)GlcNAc(b1-3)Gal(b1-4)[Fuc(a1-3)]GlcNAc
# Outline: as §1
# [48] = biological target: Neu5Ac(a2-3)[Neu5Ac(a2-6)]GalNAc
# Outline: as §1
# [49] = biological target: Neu5Ac(a2-6)Gal(b1-4)GlcNAc(b1-2)Man(a1-3)[Neu5Ac(a2-6)Gal(b1-4)GlcNAc(b1-2)Man(a1-6)]Man(b1-4)GlcNAc(b1-4)[Fuc(a1-6)]GlcNAc
# Outline: as §1
# [50] = biological target: Neu5Ac(a2-6)Gal(b1-4)GlcNAc(b1-2)Man(a1-6)[GlcNAc(b1-2)Man(a1-3)]Man(b1-4)GlcNAc(b1-4)GlcNAc
# Outline: as §1
# [51] = biological target: Neu5Ac(a2-8)Neu5Ac(a2-3)Gal(b1-3)GalNAc(b1-4)[Neu5Ac(a2-8)Neu5Ac(a2-3)]Gal(b1-4)Glc
# Outline: as §1
# [52] = biological target: Neu5Ac(a2-8)Neu5Gc(a2-3)Gal(b1-4)GlcNAc
# Outline: as §1
binder,measurement,setting,value
PX9937B-bvu-524-33-524 (Bacteroides vulgatus) (protein) GTAYWKNPDQFTAFNTGLHALLREKSYNFFLLGEPRADIYGDNPIGGEASQGMERLPFNTINKENVGISNYGDMYKIINQINQMIAKTTETTILTEATQNYYLGEAYGMRAYLYFHLLRSWGDVVLYLDYTEGQNLDLSNITKGVSPATEVMEQIKKDIQASENAFGSDYSFKLGRHFWSAAATQMLKGEAYLWSGRQMNGGNSDYTIAKNAFENVKKADVGLVTSSFKDIFSFENKKNKEMIFTIHNGKDEYEMWGGYYRMRLIPAQDKMVKIYCDENGNSFVGTPDAQLNGLTQLQVRREFYFKGFRNNDTRWTTSLKAVYKKDAQGVVSYFGPITYKFQGTMLEGGSTRSFLDDFPIYRYADCLLQLAMAKVLLGEDPTEEINAVRERAYGSKYFNEHKAEIAYPNDNDPEFYTDNKWMKPDNAGALEAILKERLREFMFEGKRWYDIRLLGWDYVHQYSSAEQSRLLWPIDAGTLTNNSALKQTPGYE,glycan array binding signal (z-score),[1],-0.232
same,glycan array binding signal (z-score),[2],-0.284
same,glycan array binding signal (z-score),[3],-0.457
same,glycan array binding signal (z-score),[4],-0.154
same,glycan array binding signal (z-score),[5],-0.136
same,glycan array binding signal (z-score),[6],-0.476
same,glycan array binding signal (z-score),[7],0.046
same,glycan array binding signal (z-score),[8],-0.275
same,glycan array binding signal (z-score),[9],-0.124
same,glycan array binding signal (z-score),[10],-0.416
same,glycan array binding signal (z-score),[11],1.23
same,glycan array binding signal (z-score),[12],-0.277
same,glycan array binding signal (z-score),[13],2.69
same,glycan array binding signal (z-score),[14],0.219
same,glycan array binding signal (z-score),[15],6.13
same,glycan array binding signal (z-score),[16],2.91
same,glycan array binding signal (z-score),[17],-0.057
same,glycan array binding signal (z-score),[18],0.088
same,glycan array binding signal (z-score),[19],-0.228
same,glycan array binding signal (z-score),[20],12.8
same,glycan array binding signal (z-score),[21],-0.085
same,glycan array binding signal (z-score),[22],7.68
same,glycan array binding signal (z-score),[23],-0.019
same,glycan array binding signal (z-score),[24],-0.08
same,glycan array binding signal (z-score),[25],2.05
same,glycan array binding signal (z-score),[26],1.48
same,glycan array binding signal (z-score),[27],2.54
same,glycan array binding signal (z-score),[28],8.61
same,glycan array binding signal (z-score),[29],3.08
same,glycan array binding signal (z-score),[30],-0.101
same,glycan array binding signal (z-score),[31],-0.297
same,glycan array binding signal (z-score),[32],-0.035
same,glycan array binding signal (z-score),[33],-0.144
same,glycan array binding signal (z-score),[34],-0.324
same,glycan array binding signal (z-score),[35],-0.254
same,glycan array binding signal (z-score),[36],0.453
same,glycan array binding signal (z-score),[37],-0.459
same,glycan array binding signal (z-score),[38],5.78
same,glycan array binding signal (z-score),[39],0.006
same,glycan array binding signal (z-score),[40],-0.588
same,glycan array binding signal (z-score),[41],-0.28
same,glycan array binding signal (z-score),[42],-0.409
same,glycan array binding signal (z-score),[43],-0.124
same,glycan array binding signal (z-score),[44],0.323
same,glycan array binding signal (z-score),[45],-0.529
same,glycan array binding signal (z-score),[46],-0.189
same,glycan array binding signal (z-score),[47],0.162
same,glycan array binding signal (z-score),[48],-0.279
same,glycan array binding signal (z-score),[49],0.782
same,glycan array binding signal (z-score),[50],0.042
same,glycan array binding signal (z-score),[51],-0.231
same,glycan array binding signal (z-score),[52],5.74
